# Experimental data: PubChem BioAssay (NCATS)
# Records with an inconclusive call do not appear. Entries that show only a call come without a potency. Activity calls are given as the source filed them. Calls follow the shape of the dose curve; as a rule, active = well fitted cell-killing curve with a large enough effect; inconclusive = small, poorly fitted or top-dose-only effect, or effect the other way; inactive = no such curve, though single readings can be large or run the other way.
# Test: Quantitative High-Throughput drug screen in 47 multiple myeloma cell lines against the NCATS MIPE library collection: LP1_DSMZ cell viability assay (AID 1918982); also: nearly all actives have a fitted effect of over 35% in size
# Details: LP1 myeloma viability, CellTiter-Glo ATP luminescence, 48 h; series mostly up to 45.8 µM
# Description: PI: Beverly A. Mock Ph.D.
# Laboratory of Cancer Biology and Genetics,
# Center for Cancer Research, National Cancer Institute,
# National Institute of Health, Bethesda, Maryland
# Drug resistance and disease progression are common in multiple myeloma (MM) patients, underscoring the need for new therapeutic combinations. […] We hypothesized that effective combinations would reduce MYC expression and enhance p16 activity. […] These preclinical data identify potentially useful drug combinations for evaluation in drug-resistant MM and reveal potential mechanisms of combined drug sensitivity.
# Described herein is the primary MIPE qHTS used to cherrypick compounds. Validated compounds were then further tested for potential synergistic activiy.
# [1] Peat TJ, Gaikwad SM, Dubois W, Gyabaah-Kessie N, Zhang S, Gorjifard S, Phyo Z, Andres M, Hughitt VK, Simpson RM, Miller MA, Girvin AT, Taylor A, Williams D, D'Antonio N, Zhang Y, Rajagopalan A, Flietner E, Wilson K, Zhang X, Shinn P, Klumpp-Thomas C, McKnight C, Itkin Z, Chen L, Kazandijian D, Zhang J, Michalowski AM, Simmons JK, Keats J, Thomas CJ, Mock BA. Drug combinations identified by high-throughput screening promote cell cycle transition and upregulate Smad pathways in myeloma. Cancer Lett. 2023 Aug 1;568:216284. doi: 10.1016/j.canlet.2023.216284. Epub 2023 Jun 24. PMID: 37356470; PMCID: PMC10408729.
# SEQUENCE No. (e.g., 1, 2, 3, etc.); […] (e.g., Cells, Incubation, Reagent, etc.); VALUE and DESCRIPTION.
# 1; Cells; 5 uL; white, solid bottom 1536-well Greiner assay plate.
# 2; Compounds; 23 nL; Kalypsis pin tool (Wako USA) equipped with a 1536-well pin head to transfer to the assay plates.
# 3; Incubation; 48 hours; 37C incubation.
# 4; Reagent;5uL; CellTiter Glo (Promega).
# 5; Detector; 425V; Luminescence; Viewlux PerkinElmer.
# NOTES (numbers refer to Sequence numbers above)
# 1. The cell-based screening methods employed in this study were like those previously published. Briefly, the corresponding myeloma cell lines were screened in 1,536-well plates with 500 cells, 5-uL per well for inhibition of cell viability (assessed by measuring ATP levels with CellTiterGlo).
# 2. NCATS MIPE 4.0 library of approved and investigational drugs were added using the Kalypsis pin tool. Wells treated with DMSO only for 100% viability and media only for 0% viability were used as controls.
# 3. The assay plates were covered and incubated for 48 hours in a 37C, 5% CO2 incubator with controlled humidity.
# 4. After 48 hours, CellTilter-GloTM luminescent substrate mix (Promega) reagent was added to the assay plate and plates we incubated for 5 min at room temperature.
# 5. Signal was measured as median relative luminescence units on a ViewLux (PerkinElmer) multiplate reader.
# [1] Heske CM, Davis MI, Baumgart JT, Wilson K, Gormally MV, Chen L, Zhang X, Ceribelli M, Duveau DY, Guha R, Ferrer M, Arnaldez FI, Ji J, Tran HL, Zhang Y, Mendoza A, Helman LJ, Thomas CJ. Matrix Screen Identifies Synergistic Combination of PARP Inhibitors and Nicotinamide Phosphoribosyltransferase (NAMPT) Inhibitors in Ewing Sarcoma. Clin Cancer Res. 2017 Dec 1;23(23):7301-7311. doi: 10.1158/1078-0432.CCR-17-1121. Epub 2017 Sep 12. PMID: 28899971; PMCID: PMC6636827.
# Potency is read from the fitted curve at half-maximal effect.
row,SMILES,Potency
1,CCCS(=O)c1ccc2nc(NC(=O)OC)[nH]c2c1 (stereo not given),16.6 µM (active)
2,C[Se]CCC(N)C(=O)O (stereo not given),inactive
3,C[C@@H](c1ncncc1F)[C@](O)(Cn1cncn1)c1ccc(F)cc1F,inactive
4,Nc1ccc(S(N)(=O)=O)cc1,inactive
5,Cc1ncc([N+](=O)[O-])n1CC(C)O (stereo not given),inactive
6,O=C(O)c1cn(-c2ccc(F)cc2)c2cc(N3CCNCC3)c(F)cc2c1=O,inactive
7,CCN(CC)CCOc1ccc(Nc2ncc3cc(-c4c(Cl)cccc4Cl)c(=O)n(C)c3n2)cc1,1.87 µM (active)
8,O=C1c2ccccc2-c2n[nH]c3cccc1c23,inactive
9,COc1c2occc2cc2ccc(=O)oc12,inactive
10,C[C@@H](N)C1CCC(C(=O)Nc2ccncc2)CC1 (stereo not given in full),inactive
11,CCc1nc(N)nc(N)c1-c1ccc(Cl)cc1,8.33 µM (active)
12,CC1Cc2ccccc2N1NC(=O)c1ccc(Cl)c(S(N)(=O)=O)c1 (stereo not given),inactive
13,CC(C)[N+]1(C)[C@@H]2CC[C@H]1CC(OC(=O)C(CO)c1ccccc1)C2 (stereo not given in full),inactive
14,CN1CCC(=C2c3ccccc3CCc3sccc32)CC1,inactive
15,Cc1c(OCC(F)(F)F)ccnc1CS(=O)c1nc2ccccc2[nH]1 (stereo not given),inactive
16,CC1(C)NC(=O)N(c2ccc([N+](=O)[O-])c(C(F)(F)F)c2)C1=O,18.7 µM (active)
17,COc1c(O)cc2c(c1O)[C@@H]1O[C@H](CO)[C@@H](O)[C@H](O)[C@H]1OC2=O,inactive
18,Cc1cc(C2CCCCC2)n(O)c(=O)c1,14.8 µM (active)
19,O=C(O)c1cccc(-c2noc(-c3ccccc3F)n2)c1,inactive
20,NNc1nncc2ccccc12,inactive

row,SMILES,Potency
1,C[C@H](Cc1ccc(O)c(O)c1)[C@@H](C)Cc1ccc(O)c(O)c1,18.7 µM (active)
2,NCCCCNCCCN,16.6 µM (active)
3,O=C1NC(=O)C(c2ccccc2[N+](=O)[O-])=C1Nc1ccc(O)c(Cl)c1,inactive
4,COC(=O)C1=C(C)NC(C)=C(C(=O)OC(C)C)C1c1cccc2nonc12 (stereo not given),inactive
5,O=C(CS(=O)Cc1ccco1)NCC=CCOc1cc(CN2CCCCC2)ccn1 (stereo not given),inactive
6,Cc1cc2c(s1)Nc1ccccc1N=C2N1CCN(C)CC1,inactive
7,O=C1c2c(O)cc(O)cc2OC(c2ccc(O)c(O)c2)C1O (stereo not given),inactive
8,O=C(NC(Cc1cc(=O)[nH]c2ccccc12)C(=O)O)c1ccc(Cl)cc1 (stereo not given),inactive
9,NC(=NCc1ccccc1)NC(=O)c1nc(Cl)c(N)nc1N,inactive
10,CC(C)(S)[C@@H](N)C(=O)O,inactive
11,CCCc1cc(=O)[nH]c(=S)[nH]1,inactive
12,CN(c1nccc(=O)[nH]1)C1CCN(c2nc3ccccc3n2Cc2ccc(F)cc2)CC1,inactive
13,Cc1cccc(C#Cc2ccccc2)n1,inactive
14,Cc1nc2n(c(=O)c1CCN1CCC(c3noc4cc(F)ccc34)CC1)CCCC2,inactive
15,Cc1cc2cc3c(C)cc(=O)oc3c(C)c2o1,inactive
16,NC(=O)Cc1cccc(C(=O)c2ccccc2)c1N,inactive
17,Oc1ccc2ccccc2c1SSc1c(O)ccc2ccccc12,23.5 µM (active)
18,O=P(O)(O)C(O)(Cn1ccnc1)P(=O)(O)O,inactive
19,CC(C)[C@H](N)C(=O)OCCOCn1cnc2c(=O)[nH]c(N)nc21,inactive
20,Clc1ccc2c(N3CCN(CCCN4CCN(c5ccnc6cc(Cl)ccc56)CC4)CC3)ccnc2c1,inactive
